Assay outcomes: PubChem, Broad Institute
mut p53 react = mutant p53 pathway re-activators, primary screen, cell-based, SW480, luciferase, single point, HTS. 1.5% of 28,000 active. activation, % at 9.98 µM. AID 624151, 2012. SW480 PUMA-promoter luciferase, p53 mutant reactivation; in the data active = activation above about 52%
ID4 SMM = binders of human ID4 protein, primary screen, biochemical, small molecule microarray, single point; Flag-ID4 binding, fluorescence F/B; DNA-binding protein inhibitor ID-4 (Homo sapiens), P47928; calls only; 1.2% of 31,000 active; call rule not given here;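 also: a binder raises fluorescence above local background on the spot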
Target sequence (P47928 whole entry, looked up): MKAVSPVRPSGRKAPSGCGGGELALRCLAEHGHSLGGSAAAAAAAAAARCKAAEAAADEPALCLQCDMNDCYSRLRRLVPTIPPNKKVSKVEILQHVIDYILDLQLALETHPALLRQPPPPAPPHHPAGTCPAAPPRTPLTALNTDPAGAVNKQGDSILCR
Numbers stand for hits. Most compounds without a hit are left out; they make up all but 2.3% or so of the library.

How did COc1ccc(OCC(=O)Nc2cccc(-c3nnc4c5ccccc5c(C)nn34)c2)cc1 do in these assays?
mut p53 react: 101; ID4 SMM: inactive

Results for C[C@@H]1CCCCO[C@@H](CN(C)C(=O)Cc2ccccc2)[C@@H](C)CN([C@@H](C)CO)C(=O)c2cc(NS(=O)(=O)c3cccs3)ccc2O1 ?
mut p53 react: inactive

Results for COCCOC(=O)N1C(=O)[C@@]2(c3cc(C#CCNC(N)=O)ccc31)[C@H](C(=O)N1CCc3cc(OC)c(OC)cc3C1)[C@H]1C(=O)O[C@H](c3ccccc3)[C@H](c3ccccc3)N1[C@@H]2c1ccccc1OCCO ?
ID4 SMM: inactive

How did Cc1cc([N+](=O)[O-])ccc1NC(=O)CSc1nnc(-c2ccccc2)o1 do in these assays?
mut p53 react: 67; ID4 SMM: inactive

What do the screens show for `CC(C)Oc1ccc2c(=O)cc(-c3ccccc3)oc2c1`?
mut p53 react: inactive

How did Cn1c(Cc2cccc3ccccc23)nnc1SCC(=O)c1ccc(Cl)cc1 do in these assays?
mut p53 react: inactive; ID4 SMM: inactive

How did CC1(C)CC(=O)C2=C(C1)N(Cc1ccco1)C(=O)C2(NC(=O)c1ccco1)C(F)(F)F (stereo unspecified) do in these assays?
mut p53 react: inactive; ID4 SMM: inactive

How did CNC[C@@H]1Oc2ncc(-c3ccc(C#N)cc3)cc2C(=O)N([C@H](C)CO)C[C@@H]1C do in these assays?
mut p53 react: inactive; ID4 SMM: active

What do the screens show for `Cc1ccc2c(CC(=O)NCc3ccco3)coc2c1C`?
mut p53 react: inactive; ID4 SMM: inactive

What do the screens show for `CC(=O)Nc1ccc(OCC(O)CNC(C)C)cc1` (stereo unspecified)?
mut p53 react: inactive; ID4 SMM: active

Results for CC(=O)CCc1ccc(Oc2ccc(C(F)(F)F)cn2)cc1 ?
mut p53 react: 65; ID4 SMM: inactive

How did Cc1cc(=O)[nH]c(SC(C)C(=O)Nc2cccc(Cl)c2)n1 (stereo unspecified) do in these assays?
mut p53 react: inactive; ID4 SMM: inactive

What do the screens show for `COc1ccc(S(=O)(=O)N(C)CC(=O)Nc2ccc(Br)cc2F)cc1Cl`?
mut p53 react: inactive; ID4 SMM: inactive

Results for CCCC(=O)Nc1ccc2c(c1)OC[C@@H](C)N(CCc1ccccc1)C[C@@H](C)[C@H](OC)CN(C)C2=O ?
ID4 SMM: inactive

What do the screens show for `O=C(Cn1cnc([N+](=O)[O-])n1)Nc1ccc(Cl)cc1C(F)(F)F`?
mut p53 react: inactive; ID4 SMM: inactive

Results for CC(=O)Nc1ccc(NC(=O)CCCN2C(=O)c3ccccc3C2=O)cc1 ?
mut p53 react: inactive; ID4 SMM: inactive

What do the screens show for `Cc1noc(C)c1NC(=O)N(C)C[C@@H]1OCCCC[C@@H](C)Oc2ccc(NS(=O)(=O)c3cn(C)cn3)cc2C(=O)N([C@H](C)CO)C[C@H]1C`?
mut p53 react: inactive; ID4 SMM: active

How did Cc1ccc(C)c(OCC(=O)Nc2cccc(-c3nc4ccccc4o3)c2)c1 do in these assays?
mut p53 react: inactive; ID4 SMM: inactive

Results for CN(C)c1nc(N)nc(CSc2ncc(Cl)cc2Cl)n1 ?
mut p53 react: 62; ID4 SMM: inactive

What do the screens show for `CCCCOC(=O)c1cc2c(cn1)[nH]c1ccccc12`?
mut p53 react: 71; ID4 SMM: inactive

Results for COc1ccc(-c2nnc3c4ccccc4c(C)nn23)cc1S(=O)(=O)N1CCOCC1 ?
mut p53 react: inactive; ID4 SMM: inactive

Results for Cc1noc(C)c1NC(=O)N(C)C[C@@H]1Oc2ccc(NS(=O)(=O)c3cccs3)cc2C(=O)N([C@H](C)CO)C[C@@H]1C ?
mut p53 react: inactive; ID4 SMM: inactive

Results for Cc1cccc(C)c1Nc1c(CN2C(=O)c3ccccc3C2=O)nc2ccc(Br)cn12 ?
mut p53 react: inactive; ID4 SMM: inactive

Results for O=C(OCc1cccc([N+](=O)[O-])c1)c1ccc(NC(=O)c2ccco2)cc1 ?
mut p53 react: 70; ID4 SMM: inactive

Results for C[C@@H]1CCCCO[C@H](CN(C)C(=O)C2CCCCC2)[C@@H](C)CN([C@@H](C)CO)C(=O)c2cc(NC(=O)c3ccncc3)ccc2O1 ?
mut p53 react: inactive; ID4 SMM: active

What do the screens show for `CNC[C@@H]1Oc2c(NC(=O)c3cnccn3)cccc2C(=O)N([C@@H](C)CO)C[C@@H]1C`?
mut p53 react: inactive; ID4 SMM: active

Results for CNC[C@H]1Oc2ncc(-c3ccc(OC)cc3)cc2C(=O)N([C@H](C)CO)C[C@H]1C ?
ID4 SMM: inactive

Results for COc1ccc2[nH]c(C(=O)O)c(CCC(=O)O)c2c1 ?
mut p53 react: inactive; ID4 SMM: inactive

Results for Cc1ccc2c(c1)c1nnc(SCCN3CCCCC3)nc1n2C ?
mut p53 react: inactive; ID4 SMM: inactive

Results for Cc1ccc(NC(=O)CSC2CC(=O)N(c3ccccc3)C2=O)cc1C (stereo unspecified) ?
mut p53 react: inactive; ID4 SMM: inactive

Results for C[C@H](CO)N1C[C@H](C)[C@H](CN(C)C(=O)Nc2ccccc2)OCCCC[C@H](C)Oc2ccc(NC(=O)Nc3ccccc3)cc2C1=O ?
mut p53 react: inactive; ID4 SMM: inactive

What do the screens show for `COc1cc(OC)nc(NC(=O)CSc2nc3ccccc3o2)n1`?
mut p53 react: inactive; ID4 SMM: inactive

How did Cc1ccccc1NC(=O)c1ccc(C)c(S(=O)(=O)Nc2cc([N+](=O)[O-])ccc2C)c1 do in these assays?
mut p53 react: inactive; ID4 SMM: active

How did O=C(COc1ccc(Cl)cc1Cl)Nc1ccc(-c2nc3ccccc3s2)c(O)c1 do in these assays?
mut p53 react: inactive; ID4 SMM: inactive

How did Cn1c(SCC(=O)Nc2ccccc2C(F)(F)F)nnc1-c1ccc(NC(=O)c2ccc(F)cc2)cc1 do in these assays?
mut p53 react: inactive; ID4 SMM: inactive

What do the screens show for `COc1ccc(S(=O)(=O)NCc2ccco2)cc1[N+](=O)[O-]`?
mut p53 react: inactive; ID4 SMM: inactive

How did Cc1ccc(NC(=O)CSc2nc(O)c(C)c(=O)n2-c2ccccc2F)c(C)c1 do in these assays?
mut p53 react: inactive; ID4 SMM: inactive

Results for CNC[C@H]1Oc2ccc(NS(=O)(=O)c3cccs3)cc2CC(=O)N([C@H](C)CO)C[C@H]1C ?
mut p53 react: inactive; ID4 SMM: inactive

How did CNC[C@H]1Oc2ccc(NS(C)(=O)=O)cc2CC(=O)N([C@H](C)CO)C[C@H]1C do in these assays?
mut p53 react: inactive; ID4 SMM: inactive

How did Nc1nc(SCC(=O)c2ccccc2)nc2sc3c(c12)CCC3 do in these assays?
mut p53 react: 113.5; ID4 SMM: inactive

How did C/C=C1\C(O[C@@H]2O[C@H](CO)[C@@H](O)[C@H](O)[C@H]2O)OC=C(C(=O)OC)C1CC(=O)OCC(O)c1ccc(O)c(O)c1 (stereo partly specified) do in these assays?
mut p53 react: inactive; ID4 SMM: inactive

Results for COc1ccc2cc(CCC(C)=O)ccc2c1 ?
ID4 SMM: inactive

What do the screens show for `CC(=O)Nc1nccc(-c2cc(-c3cccc(C(F)(F)F)c3)no2)n1`?
mut p53 react: 79; ID4 SMM: inactive

What do the screens show for `CSc1cccc(NC(=O)CSc2ncn(-c3ccccc3)n2)c1`?
mut p53 react: inactive; ID4 SMM: inactive

How did CS(=O)(=O)N(CC(=O)Nc1cccc(Cl)c1Cl)Cc1ccccc1 do in these assays?
mut p53 react: inactive; ID4 SMM: inactive

Results for O=C(COc1ccc(I)cc1)Nc1cc(C(=O)O)cc(C(=O)O)c1 ?
mut p53 react: inactive; ID4 SMM: active

What do the screens show for `CC(Oc1ccc(Cl)cc1Cl)C(=O)Nc1cccc(-c2nc3ccccc3o2)c1` (stereo unspecified)?
mut p53 react: inactive; ID4 SMM: inactive

What do the screens show for `O=C(O)C(O)Cc1c[nH]c2ccccc12` (stereo unspecified)?
mut p53 react: inactive; ID4 SMM: inactive

How did Cc1cccc(C#Cc2ccccc2)n1 do in these assays?
mut p53 react: 85; ID4 SMM: inactive

What do the screens show for `COc1ccccc1-c1cc(=O)c2ccccc2o1`?
mut p53 react: 138; ID4 SMM: inactive

How did COC(=O)CSc1nc2sc3c(c2c(=O)n1Cc1ccccc1)CCCC3 do in these assays?
mut p53 react: inactive; ID4 SMM: inactive

Results for OC(CSc1nc(-c2ccccc2)c(-c2ccccc2)o1)CC(O)c1ccccc1 (stereo unspecified) ?
ID4 SMM: inactive

How did C[C@@H]1CN([C@H](C)CO)C(=O)c2cc(/C=C/c3ccccc3)cnc2O[C@@H]1CN(C)C(=O)Nc1ccc(C(F)(F)F)cc1 do in these assays?
mut p53 react: inactive; ID4 SMM: inactive
